# Test results taken from paper PMC5836133, “The intracellular immune receptor Rx1 regulates the DNA-binding activity of a Golden2-like transcription factor”.
# Over roughly 16,000 sequences, “e-score” has its median near -0.044; the highest 2% begin near 0.38. Many of the other results were omitted from the sample, so the highest values are more common in it than they were.
# Target: T1, GST-NbGlk1(82-244) (Nicotiana benthamiana)
# T1 chain: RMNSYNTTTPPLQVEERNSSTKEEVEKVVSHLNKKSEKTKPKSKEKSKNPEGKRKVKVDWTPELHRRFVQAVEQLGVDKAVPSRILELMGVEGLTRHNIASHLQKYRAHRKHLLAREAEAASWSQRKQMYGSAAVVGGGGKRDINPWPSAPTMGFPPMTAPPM
# Experiment: protein-binding microarray; NbGlk1 is a Golden2-like transcription factor of Nicotiana benthamiana; high values mean tight binding
# Details: protein: recombinant; tags: GST (pTH6838); dsDNA, one strand shown
row,Sequence,binding signal
1,ATCTGGTA,0.238 ± 0.087 E-score
2,AATCTCCG,0.437 ± 0.00941 E-score
3,ATATCCCA,0.3708 ± 0.000904 E-score
4,ATCTCCTG,0.3116 ± 0.00208 E-score
5,ATTGCTAC,0.23 ± 0.0982 E-score
6,AATCCCCG,0.362 ± 0.0401 E-score
7,ATATTTTC,0.363 ± 0.0153 E-score
8,AATTTCGG,0.245 ± 0.0953 E-score
9,AAATCGTA,0.373 ± 0.0227 E-score
10,ACGATCTG,0.298 ± 0.0786 E-score
11,AACCGGAT,0.233 ± 0.0852 E-score
12,AGATTCTC,0.4901 ± 0.00333 E-score
13,CAAAATAA,0.205 ± 0.0749 E-score
14,ATTTTTCA,0.253 ± 0.137 E-score
15,AAATTTTA,0.24 ± 0.021 E-score
16,ATTCTCCC,0.255 ± 0.0215 E-score
17,AAAGATTA,0.318 ± 0.0346 E-score
18,ATCTTCCA,0.319 ± 0.0516 E-score
19,CAGATCTA,0.249 ± 0.0194 E-score
20,AGAAAATC,0.4794 ± 0.0015 E-score
21,AGAATCCA,0.456 ± 0.0261 E-score
22,AATCCCGC,0.335 ± 0.0716 E-score

row,Sequence,binding signal
1,CAAAGATA,0.225 ± 0.0785 E-score
2,AGAGATAC,0.222 ± 0.0223 E-score
3,ATAGGATA,0.247 ± 0.133 E-score
4,ATATCCCG,0.317 ± 0.0686 E-score
5,ATATCAAC,0.287 ± 0.0867 E-score
6,AGATTTCA,0.467 ± 0.0101 E-score
7,ATCCGGTA,0.286 ± 0.0898 E-score
8,ATTCCCTC,0.372 ± 0.0111 E-score
9,ATCCCGAG,0.211 ± 0.027 E-score
10,ATATCACG,0.347 ± 0.0113 E-score
11,CAGATCGC,0.417 ± 0.00441 E-score
12,AGATAGAT,0.267 ± 0.0623 E-score
13,AATCTACG,0.38 ± 0.0162 E-score
14,AATTTCCG,0.257 ± 0.00588 E-score
15,ATCCGCGG,0.28 ± 0.0747 E-score
16,ATAGAGAT,0.276 ± 0.0241 E-score
17,AGATATTA,0.379 ± 0.00115 E-score
18,ATTACACA,0.31 ± 0.0413 E-score
19,ATTCTCGA,0.308 ± 0.0153 E-score
20,AACAATCC,0.244 ± 0.0442 E-score
21,CAATCAGA,0.206 ± 0.101 E-score
22,AAATTACA,0.281 ± 0.0554 E-score

row,Sequence,binding signal
1,AATCTAGC,0.404 ± 0.00637 E-score
2,ATAAAATA,0.22 ± 0.00301 E-score
3,AATTGCGC,0.227 ± 0.0136 E-score
4,CAATCACA,0.205 ± 0.12 E-score
5,AAAATATC,0.406 ± 0.00752 E-score
6,AAGATCCC,0.333 ± 0.0797 E-score
7,ATCCGGTG,0.295 ± 0.0985 E-score
8,ATCCGTTA,0.315 ± 0.0322 E-score
9,ATGGATTG,0.21 ± 0.0605 E-score
10,ATTGCGCA,0.301 ± 0.0513 E-score
11,ATTACCGC,0.289 ± 0.0145 E-score
12,ATTTTCCA,0.294 ± 0.00656 E-score
13,AATATATT,0.285 ± 0.0974 E-score
14,AGGAAGAT,0.276 ± 0.00329 E-score
15,ATCCCAAT,0.201 ± 0.0789 E-score
16,ATCTTGCC,0.261 ± 0.0186 E-score
17,AGATTATC,0.398 ± 0.0119 E-score
18,AGGATATA,0.211 ± 0.0455 E-score
19,ATTTCCGG,0.295 ± 0.0475 E-score
20,AGAATCCG,0.4779 ± 0.0039 E-score
21,AATCACAT,0.265 ± 0.0229 E-score
22,AGGATACG,0.357 ± 0.0118 E-score

row,Sequence,binding signal
1,ATAACGAT,0.216 ± 0.0183 E-score
2,ACTGTAAA,0.2014 ± 0.00123 E-score
3,ATCTGGAG,0.225 ± 0.0674 E-score
4,CAGATATG,0.393 ± 0.0499 E-score
5,ATCTTTAG,0.26 ± 0.0391 E-score
6,ATTTGTAC,0.228 ± 0.0254 E-score
7,AGATTCAG,0.238 ± 0.0658 E-score
8,AGAATAAT,0.206 ± 0.0577 E-score
9,ATCTTTCA,0.247 ± 0.0983 E-score
10,ATTACGGC,0.278 ± 0.0482 E-score
11,ATTCTCGC,0.232 ± 0.00302 E-score
12,AAGATTCT,0.4522 ± 0.000701 E-score
13,CAGATCCA,0.23 ± 0.064 E-score
14,ATTCCAAC,0.2142 ± 0.000545 E-score
15,ATATCTAC,0.392 ± 0.0225 E-score
16,ATCCGGAG,0.233 ± 0.0472 E-score
17,ACAGATTC,0.429 ± 0.0275 E-score
18,CAAAATCA,0.314 ± 0.00439 E-score
19,CACATATC,0.207 ± 0.0307 E-score
20,ATATCACC,0.277 ± 0.0211 E-score
21,ATCTCCGC,0.293 ± 0.0913 E-score
22,ATCTTCGC,0.237 ± 0.0198 E-score

row,Sequence,binding signal
1,AAATCAAA,0.309 ± 0.0265 E-score
2,AGCGATCG,0.204 ± 0.00262 E-score
3,AATCATGA,0.254 ± 0.0429 E-score
4,ATTGCGAC,0.346 ± 0.0296 E-score
5,AATCGATG,0.268 ± 0.0785 E-score
6,ATTCTCCA,0.31 ± 0.0567 E-score
7,AGTGTAAT,0.362 ± 0.0129 E-score
8,ATTTCGTC,0.303 ± 0.0104 E-score
9,ATCAGAAT,0.275 ± 0.0769 E-score
10,AAATCCCA,0.4 ± 0.00412 E-score
11,ATATCGAG,0.296 ± 0.0718 E-score
12,AAATTACG,0.317 ± 0.00783 E-score
13,AAGATCGT,0.291 ± 0.0157 E-score
14,AAATATCA,0.367 ± 0.0296 E-score
15,AAAAATCA,0.336 ± 0.0224 E-score
16,AATCGAAC,0.213 ± 0.0388 E-score
17,AGATATTG,0.375 ± 0.0495 E-score
18,ACGATTGC,0.345 ± 0.0699 E-score
19,ATTACGCG,0.332 ± 0.0406 E-score
20,AATCGAGA,0.293 ± 0.0295 E-score
21,ATCGAATA,0.235 ± 0.0136 E-score
22,ATTACACC,0.334 ± 0.0466 E-score
